Shown are actives, neighbours in structure and some others; about 4.7% of the full set was active somewhere.
D1 potentiator = Potentiators of Human D1 Dopamine Receptor: qHTS; D(1A) dopamine receptor (Homo sapiens), P21728; hit rate 0.036% among 360,000; potentiation, % at 10 µM; HEK293 TREx D1 cells, calcium flux, dopamine EC20 potentiation; in the data active = potentiation above about 30%
D1 antag = Antagonist of Human D 1 Dopamine Receptor: qHTS. D(1A) dopamine receptor (Homo sapiens), P21728. HEK293 TREx D1 cells, calcium flux, dopamine EC80; stronger effect = lower value. activity change, negative = inhibition, % at 10 µM. hit rate 3.2% among 360,000. AID 504652, 2011; in the data active = activity change below about -30%
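Using tetracycline-induced force-coupled D1 Hek293 cells and a calcium dye, signals were followed for 180 s after compound, then for 180 s after EC80 dopamine, to detect inhibitors.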
TRHR enhancer = qHTS for Small Molecule Agonists and Allosteric Enhancers of Human TRH Receptor: Primary Screen for Enhancers | Thyrotropin-releasing hormone receptor (Homo sapiens), P34981 | TRHR cells, fluo-8 calcium fluorescence, EC20 TRH enhancement | enhancement, % at 2 µM | hit rate 0.66% among 360,000 | AID 493056, 2011; in the data active = enhancement above about 30%
Target sequence (P34981 whole entry, looked up): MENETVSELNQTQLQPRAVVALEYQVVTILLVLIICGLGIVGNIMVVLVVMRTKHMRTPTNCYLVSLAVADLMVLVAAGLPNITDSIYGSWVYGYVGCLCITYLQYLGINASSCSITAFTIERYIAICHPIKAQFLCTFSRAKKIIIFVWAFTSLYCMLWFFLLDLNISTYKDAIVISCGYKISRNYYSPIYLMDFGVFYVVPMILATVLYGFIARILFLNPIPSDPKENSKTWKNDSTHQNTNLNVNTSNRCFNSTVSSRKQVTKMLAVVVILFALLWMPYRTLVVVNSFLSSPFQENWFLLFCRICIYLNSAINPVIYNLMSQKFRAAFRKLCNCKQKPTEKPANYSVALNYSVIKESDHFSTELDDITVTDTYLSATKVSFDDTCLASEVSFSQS
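Enhancer read-out: after compound pinning and an initial kinetic agonist-mode read, an EC20 of TRH (10 nM final) was injected and fluo-8 calcium signal (Ex 480/Em 530) followed at 1 s/cycle for 100 cycles in TRHR-expressing cells.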
D1 agonist = Allosteric Agonists of the Human D1 Dopamine Receptor: qHTS; D(1A) dopamine receptor (Homo sapiens), P21728; HEK293 T-REx D1 cells, calcium flux, agonist mode; activation, % at 2 µM; hit rate 1% among 360,000; AID 504660, 2011
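Tetracycline-induced HEK293 TREx D1 cells, force-coupled to calcium signalling, were dye-loaded with a no-wash calcium kit. Compound was pin-added after a 10 s baseline. Fluorescence was read kinetically at 1 cycle/s for 180 s, with calcium rises flagged as agonism.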
TRHR agonist = qHTS for Small Molecule Agonists and Allosteric Enhancers of Human TRH Receptor: Primary Screen for Agonists; TRHR cells, calcium flux fluo-8, FDSS agonist mode; AID 493084, 2011; hit rate 0.18% among 360,000; Thyrotropin-releasing hormone receptor (Homo sapiens), P34981; activation, % at 2 µM
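TRHR-expressing cells loaded with fluo-8 calcium dye; 23 nL library compound pin-transferred, kinetic FDSS fluorescence (Ex 480/Em 530) recorded about 180 s for agonist-induced calcium release, before a 10 nM TRH EC20 addition for potentiator mode.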
Large screens that a line does not name were inactive; ! = not active in a repeat. Rule as the data show it, unless noted: active = activation above about 30%; inactive = the rest.

O=C(COC(=O)CN1C(=O)C2CCCCC2C1=O)NCc1ccc(Cl)cc1Cl (stereo not given)	none
CCN(CC)c1ccc(NS(=O)(=O)c2cc(-c3onc(C)c3C)ccc2OC)c(C)c1	none
CCN(CC)C(=O)Cn1cc(C(=O)C(=O)NCCc2ccccc2)c2ccccc21	none
Cc1ccc(S(=O)(=O)N2CCN(C(=O)CCCOc3cccc(C)c3)CC2)cc1	D1 antag -38.8
C=CCNC(=O)c1ccc(C2SCC(=O)N2Cc2ccccc2)cc1 (stereo not given)	none
O=C(OCn1nnc2ccccc2c1=O)c1ccco1	none
O=C(COC(=O)Cc1ccc(F)cc1)NCCc1ccccc1	none
Cc1ccc(Oc2nccc(-c3ccc(Cl)cc3)n2)cc1	D1 antag -30
COc1ccc(CC(=O)OCC(=O)c2ccc(OC)c(OC)c2)cc1	D1 antag -31
O=C1Cc2cc(NS(=O)(=O)c3ccc([N+](=O)[O-])cc3)cc3c2N1CCC3	D1 antag -32.3
Cc1oc(-c2ccccc2Cl)nc1CS(=O)CC(=O)NC1CC1 (stereo not given)	D1 antag -60
CCN(CC)c1ccc(C(=O)O)cc1	none
CCOc1ccc(CNC(=O)C2=Cc3cc(Br)ccc3OC2)cc1OC	D1 antag -37.5
O=C(COC(=O)c1cccc(S(=O)(=O)N2CCCCCC2)c1)Nc1ccccc1	none
N=C1/C(=C\c2coc3ccccc3c2=O)C(=O)N=C2SC=CN12	TRHR enhancer 52.8, D1 agonist 341.5, TRHR agonist 199.3
Cc1ccc(Oc2ncccc2C(=O)NCC(=O)O)cc1	D1 antag -88
Cc1cccc(N/C=C(\[N+](=O)[O-])S(=O)(=O)c2ccccc2)c1	none
CSCCC(NC(=O)c1ccc(Cl)cc1)C(=O)OCC(C)=O (stereo not given)	none
Cc1ccc(Cl)cc1NC(=O)Nc1nnc(N2CCCC(C)C2)s1 (stereo not given)	none
COc1ccc(C(=O)c2oc3ccccc3c2NC(=O)COc2ccc(C)cc2)cc1	none
COc1cc(/C=C/C(=O)NCc2cccnc2)cc(OC)c1OC	none
CSc1ccc(C2CC(=O)Nc3c2c(=O)n(C)c(=O)n3C)cc1 (stereo not given)	none
O=C(NCc1ccc(F)cc1Cl)C1CCN(S(=O)(=O)N2CCCCC2)CC1	D1 agonist 50
CC(C)c1ccc(N2C(=O)/C(=C/N(C)C)SC2=S)cc1	D1 agonist 99, TRHR agonist 47
CCOC(=O)Cn1c(C(=O)OCC)cc2sccc21	D1 antag -30
CCOC(=O)c1c(NC(=O)CN2CCN(C(=O)c3ccco3)CC2)sc(C)c1C	D1 antag -32, D1 agonist 126
CSCCC(NC(=O)c1ccc(Cl)cc1)C(=O)OCC(=O)c1ccc[nH]1 (stereo not given)	D1 antag -35
Cc1ccccc1OCCOC(=O)c1ccc(S(=O)(=O)N2CCCC2)cc1	D1 antag -30.8
CCC(C)c1ccc(NC(=S)NC2CCN(Cc3ccccc3)CC2)cc1 (stereo not given)	none
O=C(Nc1ccc(Oc2cccnc2)cc1)C1CCN(Cc2cccc(Cl)c2)CC1	D1 antag -37, D1 agonist 49
Cc1nc(N2CCCC2)c2c(C(=O)Nc3ccc(C)c(Cl)c3)c(C)oc2n1	none
COc1ccc2c(CNCc3ccco3)c(C(=O)O)n(Cc3ccc(F)cc3Cl)c2c1	none
CCc1ccc(S(=O)(=O)NCCc2csc3nc(-c4ccccc4)nn23)s1	none (no result: D1 antag)
O=C(CSC1=NC(=O)C(c2ccccc2)C(=O)N1)Nc1cccc(Cl)c1 (stereo not given)	D1 antag -33
O=C(N/N=C\C=C\c1ccc2c(c1)OCO2)c1cccnc1	D1 antag -38.6
C/C(=N\NC(=O)CSc1nc2ccccc2o1)c1cccc(O)c1	D1 antag -35
O=C(CSc1ncnc2ccccc12)N1CCCC1	D1 antag -74
C=CCn1c(CCc2ccccc2)nnc1SCC(N)=O	TRHR enhancer 32
CCCCCCC#Cc1cncc(C(=O)NNC(=O)Nc2cc(Cl)cc(Cl)c2)c1	none
O=c1oc2c(CN3CCCCCC3)c(O)ccc2cc1-c1nc2ccccc2[nH]1	D1 agonist 241
CCC(C(=O)Nc1ccc(C(C)=O)cc1)n1c(C)c2cnn(-c3ccccc3)c(=O)c2c1C (stereo not given)	D1 agonist 50.7
O=C(Nc1ccccc1)c1ccc2c(c1)CCN2S(=O)(=O)c1ccccc1	D1 antag -32
COC(=O)c1ccc(Oc2coc3cc(OCc4cnn(-c5ccccc5)c4)ccc3c2=O)cc1	D1 antag -38.2
Cc1ccc(C)c(S(=O)(=O)c2cn(C)c3cc(N4CCCCC4C)c(F)cc3c2=O)c1 (stereo not given)	TRHR enhancer 37.5
COc1ccc(C)c2sc(N(Cc3cccnc3)C(=O)CCc3ccccc3)nc12	none (no result: D1 antag)
Cc1ccc(CNC(=O)Cn2cc3c(n2)-c2c(oc(C(=O)N4CCOCC4)c2C)CC3)cc1	none
CC1=CC=CC2=NC(=O)CC(C)(C(=O)N(CC(=O)NC3CCCC3)c3ccc(F)cc3)N12 (stereo not given)	D1 antag -34
Cn1cc(/C=C(\C#N)C(=O)Nc2ncc(Cc3cccc(Cl)c3)s2)c2ccccc21	none
Cc1ccc(-c2n[nH]c3c2C(c2cccs2)N(c2ccc(Cl)cc2)C3=O)cc1 (stereo not given)	none
Cc1ccc(CN(Cc2ccco2)C(=S)NCC(=O)NCc2cccnc2)cc1	none
O=C(Nc1cccc(C(=O)N2CCN(c3ccc(F)cc3)CC2)c1)c1nsc2ccccc12	none
CS(=O)(=O)N(Cc1ccccc1)c1ccc(C(=O)Nc2ccccc2C(=O)O)cc1	none
CC(C)Cn1c(=O)c2sccc2n2c(CCCC(=O)NCCc3ccc(Cl)cc3)nnc12	none
COCCNC(=O)CCCn1c(=O)[nH]c2ccsc2c1=O	none
COc1ccc(C(=O)N/N=C(\C)c2cccc(NC(=O)c3ccc(F)cc3)c2)c(OC)c1	D1 antag -36.8

High-throughput results as filed in PubChem BioAssay.
